Where “and” joins values, the source holds several entries; their conditions need not be identical. Equal entries are not always repeated. Records with an inconclusive call do not appear. A structure can be active in one record and inactive in another. Calls of active or inactive are those of the source. Rule for the calls, unless noted: active = hit-call score of the fitted dose curve at least 0.9, where 1 is the maximum; inactive = score below 0.9.
Columns and labels:
[1] = biological target: Peroxisome proliferator-activated receptor gamma (Homo sapiens) (UniProt P37231); experiment: OT_PPARg_PPARgSRC1_0480: Odyssey Thera (OT) 8-hour Protein-Complementation Assay for Peroxisome Proliferator-activated Receptor Gamma / SRC-1 Co-activator (AID 2283387; active = hit-call score of the fitted dose curve at least 0.9, where 1 is the maximum;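 note: nuclear to cytoplasmic split Venus YFP fluorescence ratio reporting PPARg SRC-1 interaction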)
Chain of Peroxisome proliferator-activated receptor gamma (Homo sapiens) (P37231 whole entry, looked up, the tested form may be a part): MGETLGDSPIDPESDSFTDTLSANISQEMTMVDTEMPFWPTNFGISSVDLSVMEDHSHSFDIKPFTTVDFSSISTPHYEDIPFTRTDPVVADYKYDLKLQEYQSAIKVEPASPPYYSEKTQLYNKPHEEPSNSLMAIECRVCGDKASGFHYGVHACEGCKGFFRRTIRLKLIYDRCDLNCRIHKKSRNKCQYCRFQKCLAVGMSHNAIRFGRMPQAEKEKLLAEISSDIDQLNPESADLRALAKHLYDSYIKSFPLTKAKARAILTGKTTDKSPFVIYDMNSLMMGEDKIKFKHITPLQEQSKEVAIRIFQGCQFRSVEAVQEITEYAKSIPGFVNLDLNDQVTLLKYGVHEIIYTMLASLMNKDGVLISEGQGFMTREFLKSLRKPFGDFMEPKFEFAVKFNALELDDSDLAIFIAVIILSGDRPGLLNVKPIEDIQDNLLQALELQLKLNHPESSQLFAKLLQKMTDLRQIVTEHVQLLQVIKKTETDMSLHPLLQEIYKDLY
In short: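 Protein-fragment complementation of split Venus YFP reports PPARg/SRC-1 interaction in HEK293T (transfected 48 h before treatment), exposed 8 h. Readout: N/C fluorescence ratio at 488 nm from imaging, Draq5 for segmentation, positive fit relative to DMSO.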

[2] = biological target: Peroxisome proliferator-activated receptor gamma (Homo sapiens) (UniProt P37231); experiment: OT_PPARg_PPARgSRC1_1440: Odyssey Thera (OT) 24-hour Protein-Complementation Assay for Peroxisome Proliferator-activated Receptor Gamma/ SRC-1 Co-activator (AID 2283388; active = hit-call score of the fitted dose curve at least 0.9, where 1 is the maximum;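 note: nuclear to cytoplasmic ratio of reconstituted Venus YFP fluorescence in fixed imaged cells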)
In short: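 Readout is the 488 nm N/C fluorescence ratio from fixed, Draq5-stained HEK293T cells after 24 h compound exposure. Cells carried transiently transfected PPARg and SRC-1 fused to Venus fragments, transfected 48 h before treatment.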

[3] = CEETOX_H295R_OHPROG: CeeTox H295R High-throughput Steroidogenesis Assay for OH-Progesterone (OHPROG) (AID 2283435); details: actives raise or lower the signal;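 for AC50: 17alpha-hydroxyprogesterone secreted into medium measured by HPLC-MS/MS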
In short: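 Human adrenocortical H295R cells, passage 10 or lower, were treated with chemical for 48 h after forskolin priming, and hormone output in the medium was quantified by LC-MS/MS.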

[4] = CEETOX_H295R_CORTIC: CeeTox H295R High-throughput Steroidogenesis Assay for Corticosterone (CORTIC) (AID 2283437); details: actives raise or lower the signal
In short: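 Medium corticosterone was quantified by tandem mass spectrometry following 48 hours of chemical exposure (0.1% DMSO) in human H295R cells previously stimulated 48 hours with 10 uM forskolin. Viability checked by MTT; chemicals diluted and retested when viability fell below 70%.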

[5] = CEETOX_H295R_CORTISOL: CeeTox H295R High-throughput Steroidogenesis Assay for Cortisol (AID 2283438); details: actives raise or lower the signal;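 note: cortisol secreted into medium quantified by LC-MS/MS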
In short: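 Steroidogenesis in H295R, per modified OECD 456: 48 h forskolin (10 uM), then 48 h exposure, 0.1% DMSO. Cortisol by extraction and tandem MS; viability by MTT (570/650 nm); cytotoxic chemicals diluted and re-tested.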

[6] = CEETOX_H295R_DOC: CeeTox H295R High-throughput Steroidogenesis Assay for DOC (AID 2283439); details: actives raise or lower the signal
In short: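 H295R, fsk 10 uM ×48 h pre, cmpd ×48 h (0.1% DMSO). Media → MTBE extr. → LC-MS/MS, DOC. Bidirectional fit vs DMSO; MTT viability same wells, re-test diluted if <70%.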

[7] = CEETOX_H295R_ESTRADIOL: CeeTox H295R High-throughput Steroidogenesis Assay for Estradiol (AID 2283440); details: actives raise or lower the signal;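 note: estradiol secreted into medium quantified by LC-MS/MS after dansyl derivatisation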
In short: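 Estradiol in spent medium measured by LC-MS/MS after dansyl chloride derivatisation. Forskolin-primed (10 uM, 48 h) human adrenal H295R cells received test chemical 48 h at 0.1% DMSO; concentrations lowered until MTT viability >/=70%.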

[8] = CEETOX_H295R_ESTRONE: CeeTox H295R High-throughput Steroidogenesis Assay for Estrone (AID 2283441); details: actives raise or lower the signal;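 note: estrone secreted into medium measured by LC-MS/MS after dansyl derivatization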;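 for AC50: human adrenal H295R cells prestimulated with forskolin for two days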
In short: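 Forskolin-stimulated H295R cells are treated 48 h with chemical, and estrone in the medium is measured by LC-MS/MS. Activity is fitted in both directions relative to DMSO controls, with chemicals diluted until MTT viability reaches at least 70%.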

[9] = CEETOX_H295R_PROG: CeeTox H295R High-throughput Steroidogenesis Assay for Progesterone (PROG) (AID 2283442); details: actives raise or lower the signal;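 for AC50: human H295R adrenal cells primed with 10 µM forskolin before dosing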
In short: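 Progesterone secreted by human H295R cells was measured by LC-MS/MS following 48 h chemical exposure at 0.1% DMSO, preceded by 48 h forskolin (10 uM) stimulation. Same-well MTT viability; cytotoxic concentrations diluted 10- or 100-fold and retested.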

[10] = read-out: Tumor necrosis factor receptor superfamily member 6 (Homo sapiens) (UniProt P25445); experiment: LTEA_HepaRG_FAS: Life Technologies and Expression Analysis (LTEA) Assay for Fas cell surface death receptor (FAS) using HepaRG (AID 2283447); details: mRNA level, 48 h; actives raise or lower the signal
In short: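 FAS transcript level was measured by TaqMan qRT-PCR against three housekeeping genes after 48 h chemical exposure. Cells were HepaRG, 0.5% DMSO vehicle, with a top concentration of 100 uM and half-log dilutions over eight points, in duplicate.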

[11] = read-out: Fatty acid synthase (Homo sapiens) (UniProt P49327); experiment: LTEA_HepaRG_FASN: Life Technologies and Expression Analysis (LTEA) Assay for Fatty Acid Synthase (FASN) using HepaRG (AID 2283448); details: mRNA level, 48 h; actives raise or lower the signal;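 for AC50: differentiated human HepaRG liver cells in serum-free induction medium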
In short: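 In human HepaRG cultures, 48 h chemical exposure (up to 100 uM, 0.5% DMSO) preceded TaqMan qRT-PCR of FASN.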

[12] = read-out: Cyclin Dependent Kinase Inhibitor 1A (CDKN1A), CDKN1A (gene 1026); experiment: LTEA_HepaRG_CDKN1A: Life Technologies and Expression Analysis (LTEA) Assay for Cyclin Dependent Kinase Inhibitor 1A (CDKN1A) using HepaRG (AID 2283450); details: mRNA level, 48 h; actives raise or lower the signal
In short: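 Expression quantified by Fluidigm qRT-PCR with ACTB, GAPDH and POLR2A normalization, fitted bidirectionally against 0.5% DMSO. Cells: HepaRG, plated 48 h then treated 48 h in serum-free induction medium, top concentration 100 uM with half-log dilutions.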

[13] = read-out: Cyclin D1 (CCND1), CCND1 (gene 595); experiment: LTEA_HepaRG_CCND1: Life Technologies and Expression Analysis (LTEA) Assay for Cyclin D1 (CCND1) using HepaRG (AID 2283451); details: mRNA level, 48 h; actives raise or lower the signal
In short: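 Expression of CCND1 was quantified by qRT-PCR on Fluidigm arrays using ACTB, GAPDH and POLR2A as reference genes. HepaRG cultures, plated 48 h beforehand, were dosed for 48 h at up to 100 uM (half-log, 8 points) in 0.5% DMSO.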

[14] = read-out: catalase (CAT), CAT (gene 847); experiment: LTEA_HepaRG_CAT: Life Technologies and Expression Analysis (LTEA) Assay for catalase (CAT) using HepaRG (AID 2283452); details: mRNA level, 48 h; actives raise or lower the signal;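 for AC50: TaqMan qRT-PCR signal normalized to ACTB GAPDH and POLR2A housekeeping genes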
In short: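 Expression of CAT was quantified by TaqMan qRT-PCR with ACTB/GAPDH/POLR2A normalization after 48 h chemical exposure of HepaRG. Eight-point half-log series, top 100 uM, in 0.5% DMSO; gain or loss fitted against vehicle.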

[15] = read-out: flavin-containing dimethylaniline monooxygenases 3 (FMO3), FMO3 (gene 2328); experiment: LTEA_HepaRG_FMO3: Life Technologies and Expression Analysis (LTEA) Assay for flavin-containing dimethylaniline monooxygenases 3 (FMO3) using HepaRG (AID 2283453); details: mRNA level, 48 h; actives raise or lower the signal;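 for AC50: differentiated human HepaRG liver cells in serum-free induction medium; FMO3 transcript by TaqMan qRT-PCR normalized to ACTB GAPDH and POLR2A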
In short: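 Eight-point concentration-response in serum-free HepaRG cultures (top 100 uM, 0.5% DMSO, 48 h). Read-out: FMO3 mRNA level normalized to three endogenous control genes, fitted bidirectionally versus vehicle.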

[16] = read-out: Cytochrome P450 (CYP1A1), CYP1A1 (gene 1543); experiment: LTEA_HepaRG_CYP1A1: Life Technologies and Expression Analysis (LTEA) Assay for Cytochrome P450 (CYP1A1) using HepaRG (AID 2283454); details: mRNA level, 48 h; actives raise or lower the signal
In short: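 CYP1A1 transcript levels measured by Fluidigm qRT-PCR against three housekeeping genes, 48 h after chemical dosing of human HepaRG cells (highest concentration 100 uM, half-log steps, 0.5% DMSO vehicle). Gain or loss of signal fitted relative to DMSO.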

[17] = read-out: CFLAR gene, CFLAR (gene 8837); experiment: LTEA_HepaRG_CFLAR: Life Technologies and Expression Analysis (LTEA) Assay for CFLAR gene using HepaRG (AID 2283455); details: mRNA level, 48 h; actives raise or lower the signal
In short: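 Transcript level by qRT-PCR (normalized to ACTB, GAPDH and POLR2A) after 48 h chemical exposure of HepaRG cells, top concentration 100 uM with half-log steps, 0.5% DMSO vehicle, duplicates; fitted bidirectionally against DMSO baseline.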

[18] = read-out: Forkhead box O1 (FOXO1), FOXO1 (gene 2308); experiment: LTEA_HepaRG_FOXO1: Life Technologies and Expression Analysis (LTEA) Assay for Forkhead box O1 (FOXO1) using HepaRG (AID 2283456); details: mRNA level, 48 h; actives raise or lower the signal
In short: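 FOXO1 transcript quantified by qRT-PCR after 48 h chemical exposure (top 100 uM, half-log steps, 0.5% DMSO) of HepaRG cells, housekeeping-normalized (ACTB/GAPDH/POLR2A). Changes fitted in both directions relative to vehicle.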

[19] = CEETOX_H295R_ANDR: CeeTox H295R High-throughput Steroidogenesis Assay for Androstenedione (ANDR) (AID 2283436); details: actives raise or lower the signal
In short: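 Medium from 48 h chemical-treated H295R adrenal cells was extracted with MTBE and androstenedione measured by LC-MS/MS. Activity was fit in both directions relative to DMSO. Cytotoxic concentrations were re-tested after dilution until MTT viability reached ≥70%.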

[20] = read-out: Cyclin D2 (CCND2), CCND2 (gene 894); experiment: LTEA_HepaRG_CCND2: Life Technologies and Expression Analysis (LTEA) Assay for Cyclin D2 (CCND2) using HepaRG (AID 2283449); details: mRNA level, 48 h; actives raise or lower the signal
In short: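 CCND2 transcript levels, quantified by qRT-PCR and normalised to three housekeeping genes, were fitted bidirectionally against 0.5% DMSO. HepaRG cultures were dosed 48 h in duplicate with an 8-point half-log series up to 100 uM.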

Measured: AC50

Chain of Fatty acid synthase (Homo sapiens) (P49327 whole entry, looked up): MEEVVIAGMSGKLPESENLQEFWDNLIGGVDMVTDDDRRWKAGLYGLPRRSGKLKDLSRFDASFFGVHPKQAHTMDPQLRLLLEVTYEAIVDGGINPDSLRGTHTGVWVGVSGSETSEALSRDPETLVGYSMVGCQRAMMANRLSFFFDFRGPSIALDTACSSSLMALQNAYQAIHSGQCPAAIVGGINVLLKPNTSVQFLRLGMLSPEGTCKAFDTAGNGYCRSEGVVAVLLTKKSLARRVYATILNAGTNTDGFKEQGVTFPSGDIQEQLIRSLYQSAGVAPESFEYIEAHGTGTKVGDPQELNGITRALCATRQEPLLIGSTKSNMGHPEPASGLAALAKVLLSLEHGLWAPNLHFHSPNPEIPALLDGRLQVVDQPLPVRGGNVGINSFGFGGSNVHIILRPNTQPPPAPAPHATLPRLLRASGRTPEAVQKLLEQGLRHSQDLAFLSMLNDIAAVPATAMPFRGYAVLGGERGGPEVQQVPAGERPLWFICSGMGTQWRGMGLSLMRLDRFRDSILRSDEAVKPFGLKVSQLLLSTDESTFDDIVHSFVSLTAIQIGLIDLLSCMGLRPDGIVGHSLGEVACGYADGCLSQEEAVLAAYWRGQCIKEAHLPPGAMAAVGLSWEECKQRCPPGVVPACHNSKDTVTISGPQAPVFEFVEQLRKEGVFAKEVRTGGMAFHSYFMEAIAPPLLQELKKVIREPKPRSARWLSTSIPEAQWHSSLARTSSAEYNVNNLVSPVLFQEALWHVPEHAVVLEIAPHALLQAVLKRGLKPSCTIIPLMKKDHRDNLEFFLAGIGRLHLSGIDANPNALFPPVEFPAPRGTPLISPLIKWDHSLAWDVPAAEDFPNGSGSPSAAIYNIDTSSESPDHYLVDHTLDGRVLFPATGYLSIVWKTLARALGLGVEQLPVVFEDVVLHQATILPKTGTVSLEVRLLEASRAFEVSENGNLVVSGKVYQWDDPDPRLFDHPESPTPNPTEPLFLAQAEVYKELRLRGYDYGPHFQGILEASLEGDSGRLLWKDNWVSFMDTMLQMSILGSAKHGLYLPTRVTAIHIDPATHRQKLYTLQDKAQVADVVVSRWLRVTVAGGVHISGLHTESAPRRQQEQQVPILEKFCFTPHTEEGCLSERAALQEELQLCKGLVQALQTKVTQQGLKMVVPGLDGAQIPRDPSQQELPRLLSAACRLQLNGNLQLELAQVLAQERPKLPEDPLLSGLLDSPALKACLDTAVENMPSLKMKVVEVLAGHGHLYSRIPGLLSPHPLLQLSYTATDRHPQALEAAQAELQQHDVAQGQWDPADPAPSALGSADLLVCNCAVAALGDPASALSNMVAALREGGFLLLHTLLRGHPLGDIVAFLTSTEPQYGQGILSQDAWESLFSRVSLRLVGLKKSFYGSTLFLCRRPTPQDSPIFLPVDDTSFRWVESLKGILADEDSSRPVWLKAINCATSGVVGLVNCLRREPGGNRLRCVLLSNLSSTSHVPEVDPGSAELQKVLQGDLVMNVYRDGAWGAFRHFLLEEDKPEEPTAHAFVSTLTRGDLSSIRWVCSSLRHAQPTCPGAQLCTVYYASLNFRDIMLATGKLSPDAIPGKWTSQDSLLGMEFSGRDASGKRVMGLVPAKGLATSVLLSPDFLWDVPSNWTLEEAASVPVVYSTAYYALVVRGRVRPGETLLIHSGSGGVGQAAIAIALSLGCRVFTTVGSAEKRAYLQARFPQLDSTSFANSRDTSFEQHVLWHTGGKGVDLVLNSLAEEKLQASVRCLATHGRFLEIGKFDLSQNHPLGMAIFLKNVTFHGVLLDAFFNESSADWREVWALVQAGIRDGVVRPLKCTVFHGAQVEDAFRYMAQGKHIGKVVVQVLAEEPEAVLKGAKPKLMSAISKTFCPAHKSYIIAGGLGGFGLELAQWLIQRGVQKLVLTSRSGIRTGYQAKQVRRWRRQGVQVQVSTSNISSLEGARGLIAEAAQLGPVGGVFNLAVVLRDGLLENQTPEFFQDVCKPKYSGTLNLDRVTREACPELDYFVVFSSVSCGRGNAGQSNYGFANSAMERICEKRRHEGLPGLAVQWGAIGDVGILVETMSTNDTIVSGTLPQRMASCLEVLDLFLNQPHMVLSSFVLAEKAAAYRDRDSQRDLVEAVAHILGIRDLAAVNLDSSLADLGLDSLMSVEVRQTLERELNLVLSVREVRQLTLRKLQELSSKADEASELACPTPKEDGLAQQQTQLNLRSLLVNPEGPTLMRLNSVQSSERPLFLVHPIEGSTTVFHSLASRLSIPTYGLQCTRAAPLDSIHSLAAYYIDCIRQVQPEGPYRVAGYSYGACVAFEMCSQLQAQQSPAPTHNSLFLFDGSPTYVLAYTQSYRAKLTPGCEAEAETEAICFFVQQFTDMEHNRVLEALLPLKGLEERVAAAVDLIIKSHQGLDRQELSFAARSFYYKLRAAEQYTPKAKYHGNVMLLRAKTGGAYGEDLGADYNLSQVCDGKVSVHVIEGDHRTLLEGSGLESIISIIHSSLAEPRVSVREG

Clc1ccc(C(c2ccccc2Cl)C(Cl)(Cl)Cl)cc1 (stereo not given)
active: [11] 50 µM | [14] 19.3 µM | [15] 74.6 µM | [16] 20 µM
not listed: [19] | [20]
inactive: all other assays above

CCC(=O)O[C@H]1CC[C@H]2[C@@H]3CCC4=CC(=O)CC[C@]4(C)[C@H]3CC[C@]12C
active: [3] 3.14 µM | [19] 22.8 µM | [5] 30.7 µM | [6] 1.77 µM | [7] 0.643 µM | [8] 1.31 µM | [9] 2.65 µM | [16] 13.1 µM
inactive: all other assays above

Cc1ccccc1O
inactive: [1] | [2] | [10] | [11] | [20] | [12] | [13] | [14] | [15] | [16] | [17]

CCCCCCOC(=O)c1ccccc1C(=O)OCCCCCC
active: [16] 50 µM
inactive: [1] | [2] | [4] | [10] | [11] | [12] | [13] | [14] | [15] | [17]

Cc1cc2c3c(c1)C(c1ccccc1)=N[C@@H](NC(=O)c1ccncc1)C(=O)N3CC2
inactive: [2] | [7] | [8] | [10] | [20] | [13] | [14] | [17]
active: [1] 25 µM and 20.8 µM | [2] 37.4 µM | [3] 25.6 µM | [9] 28.1 µM | [11] 50 µM | [12] 50 µM | [15] 81.8 µM | [16] 24.4 µM

Cc1cc(-c2ccc(N)c(C)c2)ccc1N
inactive: [1] | [2] | [10] | [20] | [12] | [13] | [14] | [17]
active: [3] 2.96 µM and 10.2 µM | [9] 2.96 µM and 31.1 µM | [11] 25.1 µM | [15] 25.1 µM | [16] 20.3 µM

O=C(N[C@H]1CN2CCC1CC2)c1cc2ccoc2cn1
inactive: [1] | [2] | [10] | [11] | [20] | [12] | [13] | [14] | [15] | [17]
active: [16] 50 µM
